{
  "source": "paper PMC12136788",
  "binders": {"B1": {"name": "chrX:71482573:71482574:-_ENSMUSG00000031328_ENSMUST00000144429|mus_hu|FALSE|FALSE (ssRNA)", "RNA": "GGGAGUUCUACAGUCCGACGAUCCUGCCACUGAGAAAGGGCUCUUAGGGAUGGGAUCCCCUCCAUAAGUGACAUUGACGCCUACUGGACCCUGCUGGACAGGCGUGUACUUGACUGUGUAGGUGUUGUCAUGGUGGUCGAUGACAACAGAGGAUUGAGCAUCA"}, "B2": {"name": "chr6:38652254:38652255:-_ENSG00000124767_ENST00000373365|hu_hu|hu_hu_hu_mus_False|18_28 (ssRNA)", "RNA": "GGGAGUUCUACAGUCCGACGAUCCGAGAACUUCAUAGCAGGGAAGUCAAGCUUCUGCAGGAGGGUCAGUCCAAGAACCCUCGUAUAAAAAUCCAGGGACUUCUUAGGAUCCUUCACUCGUAGCAUGGUUUGCUGCAGUAGAAACAACAGAGGAUUGAGCAUCA"}, "B3": {"name": "chr18:67804014:67804015:+_ENSMUSG00000024537_ENSMUST00000025418|mus_hu|FALSE|FALSE (ssRNA)", "RNA": "GGGAGUUCUACAGUCCGACGAUCACAAUCGGUAUAGAAGUAACCAAUCUUAGACAUAUUCAGUGUAGAAAUAAUCAGAUCCAUUGCAAGCUGGCCAACAUUUCCAACAGAUACUGCUGGCCUGAAGAUGGGAGUGGAGAGGGACAACAGAGGAUUGAGCAUCA"}, "B4": {"name": "58380664_58380784_167_CDS_ENSMUSG00000075700_ENSMUST00000107924|mouse|control|control (ssRNA)", "RNA": "GGGAGUUCUACAGUCCGACGAUCCUUGAGCAGCGGCCCGGUGGCGUACUGCAUCUUUAAUCUCUUGCUGGGCACGCCGCCCAGGUUGGCAGAGGCCUCGCUGCGGACCACCGCCGACGCCGCCACCAGCAGAAGCAGCAGGAGCAACAGAGGAUUGAGCAUCA"}, "B5": {"name": "5649169_5649289_955_CDS_ENSG00000160633_ENST00000592224|human|control|control (ssRNA)", "RNA": "GGGAGUUCUACAGUCCGACGAUCACAGUCCGUCCUCUCGCCAUCGCCUGGCUGCUCCGCGGGCUCCCUUUUCACUACCGCUAACAGGCUGUCUGCCUUGCUCGACUGAGCGUGUGCUGUUGACUCGCUGGCCAAAUCUAAAUCCAACAGAGGAUUGAGCAUCA"}, "B6": {"name": "chr14:53325254:53325255:-_ENSG00000073712_ENST00000341590|hu_hu|FALSE|FALSE (ssRNA)", "RNA": "GGGAGUUCUACAGUCCGACGAUCAACCACUUUGCAAUCUACUUCAGUACAAAUGAAGGACAAUCGUACUUCAUCUGCAAACUCUACGGUGACCAUUUUGAUUUCCCAGUUGACAUUCCACUGUUUCAUGUUGCUGAAACGCCACAACAGAGGAUUGAGCAUCA"}, "B7": {"name": "93044292_93044412_1315_3pUTR_ENSMUSG00000027217_ENSMUST00000111265|mouse|control|control (ssRNA)", "RNA": "GGGAGUUCUACAGUCCGACGAUCAGGAACAGCUGGUCCCAGGCCAGCCCUAGGUCCUUGUAGAGCCCAUGCCCCUUGCUUUAGAGCCUAGGUGAGGCCCCUUCAUGUCUGUCUUUUUUGUUUGUUUGUUUGUUUAUUUAAAAACAACAGAGGAUUGAGCAUCA"}, "B8": {"name": "chr1:235505951:235505952:+_ENSG00000152904_ENST00000391855|hu_mus|motif|central (ssRNA)", "RNA": "GGGAGUUCUACAGUCCGACGAUCUUUGUAGGCUUUAGCUUCAAGCUCUCUAAGAGUGUGUCGAGUGUAUGCAAAAGAACCGGCAUCCUCCAGGUACUGCACACAAUACUUUUUAAUAUCUAUAUUCUCUGUUCUCUGGCGCAGCAACAGAGGAUUGAGCAUCA"}, "B9": {"name": "52190027_52197400_608_3pUTR_ENSMUSG00000020402_ENSMUST00000102758|mouse|control|control (ssRNA)", "RNA": "GGGAGUUCUACAGUCCGACGAUCGUUGAUGUGCUCCCUCUUGUACCCUGUCUUGAUUUUAGCAUUUUUUUUCCCAGUGUUCGGCGAGAAUGACGAAUCAAAGGUGAGCUUCAGUCCACGAGCAAGCUGGUCUUCCACAGUGAUCAACAGAGGAUUGAGCAUCA"}, "B10": {"name": "chr17:60770872:60770873:+_ENSG00000011028_ENST00000303375|hu_hu|hu_hu_hu_mus_True|68_78 (ssRNA)", "RNA": "GGGAGUUCUACAGUCCGACGAUCUCUUUAAAAAAAAAAAAAAAAAGACAAACAAUAAUAAUGGCACAUUUAAAAAAAGAACUACAAUAGAGGGUCCGCUUUGAGUUUUUGUUCACAUCGUCCUGCACUGGGACACGGGGACUGCAACAGAGGAUUGAGCAUCA"}, "B11": {"name": "chr17:60770872:60770873:+_ENSG00000011028_ENST00000303375|hu_hu|hu_hu_hu_mus_True|48_68 (ssRNA)", "RNA": "GGGAGUUCUACAGUCCGACGAUCUCUUUAAAAAAAAAAAAAAAAAGACAAACAAUAAUAGCACAUUAUUUAAAAAAAGAACUACAAAGAAAGGGCCGCUUUGAGUUUUUGUUCACAUCGUCCUGCACUGGGACACGGGGACUGCAACAGAGGAUUGAGCAUCA"}, "B12": {"name": "chr17:60770872:60770873:+_ENSG00000011028_ENST00000303375|hu_hu|hu_hu_hu_mus_True|68_88 (ssRNA)", "RNA": "B11 RNA with A47U, C48U, A49U, C52A, U55C, A87U, G88A, A89G, A91G, G94U"}, "B13": {"name": "71650973_71651093_4703_CDS_ENSG00000075292_ENST00000264447|human|control|control (ssRNA)", "RNA": "GGGAGUUCUACAGUCCGACGAUCGUAAUCCAGUUUAGAAAGCUUGCCUUGCAGGGCUGAGAUCCUUCCACUGCCUCCUCUGGUAAGACUGCUCUGAGUAGGUUUGAAUUUACUGCUGCUUUCUGCCAAGCCUGACCUGGCACUCAACAGAGGAUUGAGCAUCA"}, "B14": {"name": "chr9:14812383:14812384:-_ENSMUSG00000031934_ENSMUST00000164273|mus_mus|mus_mus_mus_hu_True|38_108 (ssRNA)", "RNA": "GGGAGUUCUACAGUCCGACGAUCAUAGCUCAAGUAGAUACACGCUAACAGUAUAAUGAUGAGUGUCAGCAGGCGGCAGCUAAUGUACUUGAUGAUUAAAUGACUAGAAUUUUUCUUUGUCUUCAAGUACUGCUCCACAAUUGGCAACAGAGGAUUGAGCAUCA"}, "B15": {"name": "chr13:120183613:120183614:-_ENSMUSG00000025453_ENSMUST00000099149|mus_hu|FALSE|FALSE (ssRNA)", "RNA": "GGGAGUUCUACAGUCCGACGAUCGUAAAUAAAACUAAUCAGCGUUCCUGAUGUCUUUAAAAGGUCAGCUUCAUGAACACCUAAUGUUGGAUUAACCAUAGGGGCUCGCACUUUGACCACCAAAUCAGAAGCCAGCACUUCCUUCAACAGAGGAUUGAGCAUCA"}, "B16": {"name": "chr7:34927866:34927867:-_ENSMUSG00000052997_ENSMUST00000102746|mus_mus|FALSE|FALSE (ssRNA)", "RNA": "GGGAGUUCUACAGUCCGACGAUCGCUUUUGGCAGCAUCUUCAGCUUGUUUUGGCCCCACUUUUUCAGGGCUGUCACCAACUACUUCAAAUUCAACAUCCUUUCCAAGAUCUUCACUAUGAAGAAUGUUGAUCAGCAAAGUAUACAACAGAGGAUUGAGCAUCA"}, "B17": {"name": "chr6:52144354:52144355:-_ENSG00000112118_ENST00000229854|hu_hu|FALSE|FALSE (ssRNA)", "RNA": "GGGAGUUCUACAGUCCGACGAUCGGCUGGGGCCUUCUCCGGCAUCUCCUGGAUGGUGAUGGUCUGGUGAUCCUUGUAGACAGAAAGGCCAUAUUCUGUCUCAAGGGGAUUGUUCUCCUCAUCCUUGGUAGGAUAGACAGAGCUCAACAGAGGAUUGAGCAUCA"}, "B18": {"name": "chrX:15845472:15845473:-_ENSG00000182287_ENST00000329235|hu_hu|motif|central (ssRNA)", "RNA": "GGGAGUUCUACAGUCCGACGAUCCCACAAGAAGUCAUCAACAAGGGAGGAGAGUUAUGUCAGUCCAAUUUCUUCAAGAACACGGCGUGGGGUUUCAGCUUCCUCCUGCAGUAGAUCAGCCUGCUCAAUUGCUUUAAGGACAUUCAACAGAGGAUUGAGCAUCA"}, "B19": {"name": "chr16:45382771:45382772:-_ENSMUSG00000022661_ENSMUST00000163230|mus_mus|mus_mus_mus_hu_True|1_78 (ssRNA)", "RNA": "GGGAGUUCUACAGUCCGACGAUCCUGGGUCAUGUUAUAAGACAAAUGGACAGGGAGAGCAUGCUUUUCAAAAAAUGUGAGCUAUUGUCUAAGACUAACAAUAUUUAUCUAGCUAUAAAAAUAAGUUAAAUGAAUAAACAUUACCAACAGAGGAUUGAGCAUCA"}, "B20": {"name": "chr16:45382771:45382772:-_ENSMUSG00000022661_ENSMUST00000163230|mus_mus|mus_mus_mus_hu_True|8_78 (ssRNA)", "RNA": "GGGAGUUCUACAGUCCGACGAUCCUGGGUCAUGUUAUAAGACAAAUGGACAGGGAGAGCAUGCUUUUCAAAAAAUGUGAGCUAUUGUCUAAGACUAACAAUAUUUAUCUAGCUAUAAAAAUAAGUUUUAAAUGGACGUUAAGACAACAGAGGAUUGAGCAUCA"}, "B21": {"name": "chr15:42481402:42481403:-_ENSG00000166887_ENST00000318006|hu_hu|FALSE|FALSE (ssRNA)", "RNA": "GGGAGUUCUACAGUCCGACGAUCCUUUGAAACCGUAGUGAUUUGUUGAAAUGUCAAUAGGUCAUGGACAUAAAUGUUAUUUUCUAACAAGCUGACCAGAAUCUUAAACUGGGAAACCACAUGGAUCUGCUGAAUCUUUUUGGACAACAGAGGAUUGAGCAUCA"}, "B22": {"name": "chr2:121258011:121258012:+_ENSMUSG00000027248_ENSMUST00000028683|mus_mus|FALSE|FALSE (ssRNA)", "RNA": "GGGAGUUCUACAGUCCGACGAUCCUUGCCUUGUAUCAAAUCUUUAUUAUCUUCCGUCAUAUGAGGACAGAGACCAAAAAUGCUAUCCUGAAUAAAUUUCUUGAUCUUGCCACUGGUCAUUUUCUUUUCAGUAUAUGCCACAGUCAACAGAGGAUUGAGCAUCA"}, "B23": {"name": "chr16:45382771:45382772:-_ENSMUSG00000022661_ENSMUST00000163230|mus_mus|mus_mus_mus_hu_True|18_78 (ssRNA)", "RNA": "GGGAGUUCUACAGUCCGACGAUCCUGGGUCAUGUUAUAAGACAAAUGGACAGGGAGAGCAUGCUUUUCAAAAAAUGUGAGCUAUUGUCUAAGACUAACAAUAUUUAUCUAGCUAUAUAAAAAUAAGAAAUGAAUAAGUUAAGACAACAGAGGAUUGAGCAUCA"}},
  "note": "Changes are numbered by the printed parent chain. Over roughly 24,000 sequences, “enrichment r” has its median near 0.99; the highest 2% begin near 3.7. The sample as a whole holds a higher share of the highest values than the screen did.",
  "data": [
    {"target": "T1, UNK ZnF1-3 (human, UniProt Q9C0B0 31-174)", "T1 sequence": "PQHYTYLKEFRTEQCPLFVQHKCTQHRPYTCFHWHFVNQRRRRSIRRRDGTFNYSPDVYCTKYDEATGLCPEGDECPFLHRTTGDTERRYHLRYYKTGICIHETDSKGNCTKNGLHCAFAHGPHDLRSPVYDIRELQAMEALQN", "assay": "nsRBNS (natural sequence RNA bind-n-seq); RBNS binding buffer (assumed for nsRBNS): 25 mM Tris pH 7.5, 150 mM KCl, 3 mM MgCl2, 0.01% Triton X-100, 500 ug/ml BSA, 20 U/ml SUPERase-In, 4 C; UNK is unkempt and MSI1 is Musashi-1; names of the RNAs are library labels; protein concentration not given here; high values mean tight binding", "units": {"binding signal": "enrichment R"}, "values": [
      {"binder": "B1", "binding signal": 0.8},
      {"binder": "B2", "binding signal": 0.508},
      {"binder": "B3", "binding signal": 1.13},
      {"binder": "B4", "binding signal": 0.563},
      {"binder": "B5", "binding signal": 0.689},
      {"binder": "B6", "binding signal": 0.398},
      {"binder": "B7", "binding signal": 0.554},
      {"binder": "B8", "binding signal": 1.14},
      {"binder": "B9", "binding signal": 0.961},
      {"binder": "B10", "binding signal": 5.39},
      {"binder": "B11", "binding signal": 5.29},
      {"binder": "B12", "binding signal": 6.65},
      {"binder": "B13", "binding signal": 0.641},
      {"binder": "B14", "binding signal": 0.675},
      {"binder": "B15", "binding signal": 0.662},
      {"binder": "B16", "binding signal": 0.727},
      {"binder": "B17", "binding signal": 0.84},
      {"binder": "B18", "binding signal": 1.51},
      {"binder": "B19", "binding signal": 4.46},
      {"binder": "B20", "binding signal": 5.26},
      {"binder": "B21", "binding signal": 0.563},
      {"binder": "B22", "binding signal": 1.28},
      {"binder": "B23", "binding signal": 10}
    ]}
  ]
}
